One experiment deals with Receptor-type tyrosine-protein kinase FLT3 (Homo sapiens) (UniProt P36888). The note with it: at 0.1 µM.
Chain of Receptor-type tyrosine-protein kinase FLT3 (Homo sapiens) (P36888 whole entry): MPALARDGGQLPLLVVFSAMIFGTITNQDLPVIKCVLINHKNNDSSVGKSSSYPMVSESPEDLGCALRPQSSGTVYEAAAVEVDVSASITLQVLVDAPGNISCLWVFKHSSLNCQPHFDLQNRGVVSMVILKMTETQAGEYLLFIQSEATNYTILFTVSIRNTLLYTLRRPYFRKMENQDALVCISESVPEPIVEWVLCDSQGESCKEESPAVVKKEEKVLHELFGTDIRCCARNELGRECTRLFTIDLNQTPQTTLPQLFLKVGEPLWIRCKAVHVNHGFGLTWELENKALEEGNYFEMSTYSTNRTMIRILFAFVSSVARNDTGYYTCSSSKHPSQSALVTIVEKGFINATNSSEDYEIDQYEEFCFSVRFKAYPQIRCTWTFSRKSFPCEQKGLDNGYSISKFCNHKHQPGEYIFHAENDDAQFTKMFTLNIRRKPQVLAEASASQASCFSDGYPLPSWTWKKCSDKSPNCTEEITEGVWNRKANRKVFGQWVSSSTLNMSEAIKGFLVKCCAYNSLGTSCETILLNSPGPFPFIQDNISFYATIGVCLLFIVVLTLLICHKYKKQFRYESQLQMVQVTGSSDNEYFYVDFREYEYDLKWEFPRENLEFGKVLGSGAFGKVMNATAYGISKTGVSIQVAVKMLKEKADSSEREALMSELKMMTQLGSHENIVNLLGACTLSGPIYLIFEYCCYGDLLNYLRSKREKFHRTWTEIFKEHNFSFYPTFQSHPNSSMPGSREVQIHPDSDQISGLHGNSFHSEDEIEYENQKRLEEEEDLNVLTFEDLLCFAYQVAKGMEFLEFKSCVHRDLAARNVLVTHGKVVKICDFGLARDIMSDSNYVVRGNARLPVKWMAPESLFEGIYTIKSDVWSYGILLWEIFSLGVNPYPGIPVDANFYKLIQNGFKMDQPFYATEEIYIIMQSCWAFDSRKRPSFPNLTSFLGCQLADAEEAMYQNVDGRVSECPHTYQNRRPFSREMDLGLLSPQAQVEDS
What is called inhibition is the change of the read-out against control, counted positive when it falls. Consider `CS(=O)(=O)CCN(CC#N)Cc1ccc(-c2ccc3ncnc(Nc4ccc(OCc5cccc(F)c5)c(Cl)c4)c3c2)o1`, for which the inhibition is -0.67%.
On the same count and under the same terms, the result for `CC(=O)Nc1cccc(C#Cc2cncnc2Nc2ccc(OCc3cccc(F)c3)c(Cl)c2)n1` reads -2.34%; that for `COc1ccccc1Nc1ncc(-c2ccccc2)o1`, 61%; that for `NS(=O)(=O)c1cccc(-c2ccc3c(NC(=O)C4CC4)n[nH]c3c2)c1`, 0.61%.
On the same count and under the same terms, the same measure for `Cc1nnc(-c2ccc(C)c(-c3ccc(C(=O)Nc4cccc(C#N)c4)cc3)c2)o1`: -0.61%; for `COc1ccc(-c2nn3ncccc3c2-c2ccnc(Nc3ccc(Cl)c(C(F)(F)F)c3)n2)cc1`: -0.69%; for `O=C1NC(=O)C(c2ccc(Cl)cc2)=C1Nc1ccc(Cl)c(C(=O)O)c1`: -0.57%.
The same measure, in the same setting: the result for `COC(=O)Nc1nc2cc(Oc3cccc(NC(=O)Nc4cc(C(F)(F)F)ccc4F)c3)ccc2[nH]1` reads -3.12%.
On to `O=C1NC(=O)C(c2cccc(Cl)c2)=C1Nc1ccc(O)c(Cl)c1`, for which the inhibition is -1.02%.
As to `CCCN1CCC=C(c2ccc(Nc3nc(Nc4ccccc4C(N)=O)c4cc[nH]c4n3)c(C)c2)C1`, the inhibition worked out at 6.74%.
For the compound `Nc1nc(-c2ccc3c(c2)C(=Cc2cc(Br)c(O)c(Br)c2)C(=O)N3)cs1`, the inhibition was -3.03%.
On the same count and under the same terms, the result for `O=C1NC(=O)C(c2ccccc2Cl)=C1Nc1cccc(O)c1` reads 2.15%.
For the compound `CCc1cccc(NC(=O)Nc2ccc(Oc3ccc4nc(NC(=O)OC)[nH]c4c3)cc2)c1`, the inhibition stood at 37.4%.
The same measure, in the same setting: the same measure for `CC1=C(C(=O)Nc2ccc3[nH]ncc3c2)C(c2ccc3ccccc3c2)CC(=O)N1` (stereo unspecified): 0.05%; for `CS(=O)(=O)Nc1ccc(N/C=C2\C(=O)Nc3ccccc32)cc1`: 18.4%; for `COc1cc2c(cc1Nc1nc(N3CCc4ccccc43)c3cc[nH]c3n1)N(C(=O)CN(C)C)CC2`: 0.56%.
Still for that read-out and setting: the same measure for `CCN1CCC(CC(=O)Nc2n[nH]c3nc(-c4cccs4)c(Br)cc23)CC1`: -0.9%.
Still for that read-out and setting: the result for `NCc1ccc(-c2nc(-c3ccc(Cl)c(O)c3)c(-c3ccncc3)[nH]2)cc1` reads -0.2%; that for `COC(=O)Nc1nc2cc(Oc3ccc(NC(=O)Nc4cccc(C(=O)O)c4)cc3)ccc2[nH]1`, 1.16%.
In the case of `O=C(Nc1n[nH]c2nc(-c3ccco3)c(Br)cc12)C1CC1`, the inhibition came to 1.23%.
Turning to `CCn1c(-c2nonc2N)nc2cnc(Oc3cccc(NC(=O)c4ccc(OCCN5CCOCC5)cc4)c3)cc21`, the inhibition stood at 0.9%.
For the compound `COc1cccc(-n2ncc3c(N/N=C/c4cccc(F)c4)ncnc32)c1`, the inhibition worked out at 0.44%.
On to `Nc1ncnc2occ(-c3ccc(NC(=O)Nc4cccc(C(F)(F)F)c4)cc3)c12`, for which the inhibition was found to be 85.3%.
Same read-out and setting: the result for `CCn1c(-c2nonc2N)nc2cncc(C(=O)N3CC[C@H](N)C3)c21` reads 1.58%.
Same read-out and setting: the same measure for `COc1cc2ncn(-c3cc(O[C@@H](C)c4ccccc4Cl)c(C(N)=O)s3)c2cc1OC`: 5.29%; for `CCCN1CCC(Oc2cc(Nc3nc(Nc4cccc(F)c4C(N)=O)c4cc[nH]c4n3)c(OC)cc2Cl)CC1`: 0.23%.
The same measure, in the same setting: the same measure for `[O-][S+]1CCN(Cc2ccc(-c3ccc4ncnc(Nc5ccc(OCc6ccccc6)c(F)c5)c4c3)o2)CC1`: -0.1%; for `Cc1ccc(C(=O)NC2CCCCC2)cc1-c1ccc(C(=O)NCC2CC2)cc1`: 0.22%.
With `CNC(=O)c1cncc(/C=C/c2c(Cl)cccc2Cl)c1`, the inhibition is -0.33%.
Still for that read-out and setting: the result for `CN(C)c1cc2c(Nc3ccc4nc(Cc5ccccc5)[nH]c4c3)ncnc2cn1` reads 0.49%; that for `CCn1c(-c2nonc2N)nc2ccncc21`, 3.16%; that for `Fc1cccc(COc2ccc(Nc3ncnc4sc(-c5cccs5)cc34)cc2Cl)c1`, 0.38%.
On the same count and under the same terms, the same measure for `Cc1ccc(NC(=O)c2ccnc(N3CCCC3)c2)cc1-c1ccc(C(=O)NCC2CC2)cc1`: 1.08%.

The next experiment has the same target. To be noted: at 1 µM.
Turning to `CS(=O)(=O)CCN(CC#N)Cc1ccc(-c2ccc3ncnc(Nc4ccc(OCc5cccc(F)c5)c(Cl)c4)c3c2)o1`, the inhibition was found to be 2.32%.
The same measure, in the same setting: the result for `CC(=O)Nc1cccc(C#Cc2cncnc2Nc2ccc(OCc3cccc(F)c3)c(Cl)c2)n1` reads -0.61%.
Same read-out and setting: the result for `COc1ccccc1Nc1ncc(-c2ccccc2)o1` reads 87.2%; that for `NS(=O)(=O)c1cccc(-c2ccc3c(NC(=O)C4CC4)n[nH]c3c2)c1`, -0.59%.
The same measure, in the same setting: the result for `Cc1nnc(-c2ccc(C)c(-c3ccc(C(=O)Nc4cccc(C#N)c4)cc3)c2)o1` reads 1.58%; that for `COc1ccc(-c2nn3ncccc3c2-c2ccnc(Nc3ccc(Cl)c(C(F)(F)F)c3)n2)cc1`, 1.14%; that for `O=C1NC(=O)C(c2ccc(Cl)cc2)=C1Nc1ccc(Cl)c(C(=O)O)c1`, 1.93%.
As to `COC(=O)Nc1nc2cc(Oc3cccc(NC(=O)Nc4cc(C(F)(F)F)ccc4F)c3)ccc2[nH]1`, the inhibition turned out to be 3.93%.
With `O=C1NC(=O)C(c2cccc(Cl)c2)=C1Nc1ccc(O)c(Cl)c1`, the inhibition was 0.95%.
The same measure, in the same setting: the same measure for `CCCN1CCC=C(c2ccc(Nc3nc(Nc4ccccc4C(N)=O)c4cc[nH]c4n3)c(C)c2)C1`: 9.96%; for `Nc1nc(-c2ccc3c(c2)C(=Cc2cc(Br)c(O)c(Br)c2)C(=O)N3)cs1`: 0.66%; for `O=C1NC(=O)C(c2ccccc2Cl)=C1Nc1cccc(O)c1`: 2.8%.
The same measure, in the same setting: the result for `CCc1cccc(NC(=O)Nc2ccc(Oc3ccc4nc(NC(=O)OC)[nH]c4c3)cc2)c1` reads 48%.
For `CC1=C(C(=O)Nc2ccc3[nH]ncc3c2)C(c2ccc3ccccc3c2)CC(=O)N1` (stereo unspecified), the inhibition was 3.17%.
On the same count and under the same terms, the result for `CS(=O)(=O)Nc1ccc(N/C=C2\C(=O)Nc3ccccc32)cc1` reads 74.1%.
The same measure, in the same setting: the result for `COc1cc2c(cc1Nc1nc(N3CCc4ccccc43)c3cc[nH]c3n1)N(C(=O)CN(C)C)CC2` reads -1.35%; that for `CCN1CCC(CC(=O)Nc2n[nH]c3nc(-c4cccs4)c(Br)cc23)CC1`, 9.19%.
Still for that read-out and setting: the result for `NCc1ccc(-c2nc(-c3ccc(Cl)c(O)c3)c(-c3ccncc3)[nH]2)cc1` reads 3.28%; that for `COC(=O)Nc1nc2cc(Oc3ccc(NC(=O)Nc4cccc(C(=O)O)c4)cc3)ccc2[nH]1`, 5.75%; that for `O=C(Nc1n[nH]c2nc(-c3ccco3)c(Br)cc12)C1CC1`, 2.62%.
As for `CCn1c(-c2nonc2N)nc2cnc(Oc3cccc(NC(=O)c4ccc(OCCN5CCOCC5)cc4)c3)cc21`, the inhibition was 3.19%.
Same read-out and setting: the same measure for `COc1cccc(-n2ncc3c(N/N=C/c4cccc(F)c4)ncnc32)c1`: 6.78%; for `Nc1ncnc2occ(-c3ccc(NC(=O)Nc4cccc(C(F)(F)F)c4)cc3)c12`: 93.9%; for `CCn1c(-c2nonc2N)nc2cncc(C(=O)N3CC[C@H](N)C3)c21`: 1.11%.
`COc1cc2ncn(-c3cc(O[C@@H](C)c4ccccc4Cl)c(C(N)=O)s3)c2cc1OC`: the inhibition was 3.2%.
On the same count and under the same terms, the result for `CCCN1CCC(Oc2cc(Nc3nc(Nc4cccc(F)c4C(N)=O)c4cc[nH]c4n3)c(OC)cc2Cl)CC1` reads 2.55%.
On the same count and under the same terms, the result for `[O-][S+]1CCN(Cc2ccc(-c3ccc4ncnc(Nc5ccc(OCc6ccccc6)c(F)c5)c4c3)o2)CC1` reads 2.1%; that for `Cc1ccc(C(=O)NC2CCCCC2)cc1-c1ccc(C(=O)NCC2CC2)cc1`, -0.64%.
Consider `CNC(=O)c1cncc(/C=C/c2c(Cl)cccc2Cl)c1`, for which the inhibition was determined as 2.17%.
As to `CN(C)c1cc2c(Nc3ccc4nc(Cc5ccccc5)[nH]c4c3)ncnc2cn1`, the inhibition was 0.52%.
On to `CCn1c(-c2nonc2N)nc2ccncc21`, for which the inhibition is 1.23%.
With `Fc1cccc(COc2ccc(Nc3ncnc4sc(-c5cccs5)cc34)cc2Cl)c1`, the inhibition is 3.27%.
Regarding `Cc1ccc(NC(=O)c2ccnc(N3CCCC3)c2)cc1-c1ccc(C(=O)NCC2CC2)cc1`, the inhibition turned out to be 7.31%.

(Values after ChEMBL document CHEMBL1961873, “Compounds: GSK PKIS; Assays: Nanosyn kinase panel” (2012).)
